Measurements: the supplement of paper PMC10981050
“And” between values parts separate entries of the source, which are not always exact repeats. Equal values may be shown once. Where a name gives a salt, the structure may show the parent alone.

Legend:
Test in all cases: cell viability relative to vehicle control; higher = less cytotoxic
Conditions in all cases: 10 µM
K562 = system: K562
How it was run: (§1)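 Each screen used CRISPR-edited mutant and wild-type clones from four leukaemia lines. Compounds were acoustically dispensed at a single 10 µM dose, and CellTiter-Glo luminescence was read after 48 h with the supernatant first removed. Viability was analysed in Genedata Screener and given as percent of the on-plate vehicle control.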

MARIMO = system: MARIMO
How it was run: as §1

MOLM14 = system: MOLM14
How it was run: as §1

OCI-AML2 = system: OCI-AML2
How it was run: as §1

Row | Structure (SMILES) | cell viability (K562; SRSF2 genotype: SRSF2 P95H/wt) | cell viability (K562; SRSF2 genotype: SRSF2 wt/wt) [%] | cell viability (MARIMO; SRSF2 genotype: SRSF2 P95H/wt) [%] | cell viability (MARIMO; SRSF2 genotype: SRSF2 wt/wt) [%] | cell viability (MOLM14; SRSF2 genotype: SRSF2 P95H/wt) [%] | cell viability (MOLM14; SRSF2 genotype: SRSF2 wt/wt) [%] | cell viability (OCI-AML2; SRSF2 genotype: P95H/wt) [%] | cell viability (OCI-AML2; SRSF2 genotype: wt/wt) [%]
1 | N[C@@H](Cc1cc(I)c(O)c(I)c1)C(=O)O [3,5-Diiodotyrosine Dihydrate] | 94.2% and 94.5% | 97.4 | 97 | 102 | 96.6 | 99.9 | 100 | 102
2 | C[C@]12C=CC(=O)C=C1CC[C@@H]1[C@@H]2[C@@H](O)C[C@@]2(C)[C@H]1CC[C@]2(O)C(=O)CO [Prednisolone] | 105% and 98.9% | 106 | 101 | 103 | 98.5 | 96.3 | 91.1 | 111
3 | O=C(CCCCCCC(=O)N/N=C/c1ccc(N(c2ccccc2)c2ccccc2)cc1)NO | 38.5% and 60.9% | 54.6 | 65.8 | 18.7 | 1.58 | 1.31 | 0.64 | 1.98
4 | OCC(O)C(O)C(O)C(O)CO (stereo not given) [Allitol] | 111% and 98.4% | 111 | 107 | 101 | 108 | 103 | 109 | 99.3
5 | CN(C)CCC[C@@]1(c2ccc(F)cc2)OCc2cc(C#N)ccc21 [Escitalopram Oxalate] | 87.5% and 88.8% | 92.8 | 85.4 | 91.1 | 89.4 | 93.7 | 89.2 | 88.4
6 | OCC(O)C(O)CO (stereo not given) [Erythritol] | 100% and 105% | 99.9 | 98.4 | 106 | 101 | 101 | 98.2 | 110
7 | CC(=O)c1cc(O)ccc1O [2',5'-Dihydroxyacetophenone] | 90.6% and 97.4% | 97.7 | 94.6 | 87.5 | 103 | 97.6 | 94.7 | 101
8 | CCCCC[C@H](O)/C=C/[C@H]1[C@H](O)CC(=O)[C@@H]1C/C=C\CCCC(=O)O [Dinoprostone] | 99% | 99.1 | 91.4 | 79.3 | 59.1 | 62 | 74.5 | 67.5
9 | C=C[C@]1(C)C[C@@H](OC(=O)CSCCN(CC)CC)[C@]2(C)[C@H](C)CC[C@]3(CCC(=O)[C@H]32)[C@@H](C)[C@@H]1O [Tiamulin fumarate] | 85.7% and 84.7% | 89.8 | 93.4 | 91.3 | 94.2 | 93.7 | 88.6 | 96.6
10 | COc1cc2ncnc(Nc3ccc(F)c(Cl)c3)c2cc1O | 92.5% and 95.6% | 102 | 102 | 101 | 81.9 | 101 | 90.2 | 94
11 | O=C(O)Cn1nnc(-c2cc(N3CCC(Oc4cc(F)ccc4Br)CC3)no2)n1 | 106% and 102% | 110 | 101 | 104 | 103 | 103 | 101 | 103
12 | O=C1NC(=NCc2cccs2)S/C1=C\c1ccc2ncccc2c1 | 92% and 98.2% | 98.2 | 50.9 | 77.9 | 37 | 41.1 | 53.8 | 57.1
13 | CCOC(=O)O[C@]1(C(=O)OCCl)CC[C@H]2[C@@H]3CCC4=CC(=O)C=C[C@]4(C)[C@H]3[C@@H](O)C[C@@]21C [Loteprednol etabonate] | 93.6% and 104% | 98 | 92.1 | 98.5 | 96.3 | 97.2 | 111 | 114
14 | COc1ccc2cc3[n+](cc2c1OC)CCc1cc2c(cc1-3)OCO2 [Berberine] | 65.6% and 74.1% | 72.6 | 67.3 | 62.1 | 75.4 | 81.8 | 52 | 53.8
15 | CC(C)(C)OC(=O)N[C@H]1CCCCC/C=C\[C@@H]2C[C@@]2(C(=O)NS(=O)(=O)C2CC2)NC(=O)[C@@H]2C[C@@H](OC(=O)N3Cc4cccc(F)c4C3)CN2C1=O [Danoprevir (ITMN-191)] | 97.7% and 108% | 98.9 | 106 | 106 | 96.8 | 101 | 123 | 108
16 | CC1OC(OC2C(CO)OC(OCC3OC(OC(=O)C45CCC(C)(C)CC4C4=CCC6C7(C)CCC(OC8OCC(O)C(O)C8OC8OC(C)C(O)C(O)C8O)C(C)(CO)C7CCC6(C)C4(C)CC5)C(O)C(O)C3O)C(O)C2O)C(O)C(O)C1O (stereo not given) [Hederacoside C] | 101% and 93% | 95.3 | 96.9 | 101 | 97.3 | 98 | 93.5 | 106
17 | OC1CCC(Oc2cccc3cnc(Nc4ccc5nc[nH]c5c4)nc23)CC1 (stereo not given) | 40.6% and 46.8% | 32.7 | 11.5 | 4.14 | 1.38 | 0.57 | 1.67 | 16.3
18 | COc1cc2c(cc1Cc1cccc(Cl)c1F)c(=O)c(C(=O)O)cn2[C@H](CO)C(C)C [Elvitegravir (GS-9137)] | 52% and 50.4% | 45.1 | 40.2 | 39.1 | 57.3 | 35 | 12.9 | 15.9
19 | O=C(/C=C/c1ccc(O)cc1)c1ccc(O)cc1O [Isoliquiritigenin] | 86.2% and 94.8% | 84.4 | 83.3 | 98.4 | 53.5 | 74.7 | 89 | 98
20 | Cc1nc2n(c(=O)c1CCN1CCC(c3noc4cc(F)ccc34)CC1)CCCC2 [Risperidone (Risperdal)] | 93.6% and 101% | 93.5 | 94 | 99.2 | 100 | 98.2 | 98.8 | 99

Row | Structure (SMILES) | cell viability (K562; SRSF2 genotype: SRSF2 P95H/wt) | cell viability (K562; SRSF2 genotype: SRSF2 wt/wt) [%] | cell viability (MARIMO; SRSF2 genotype: SRSF2 P95H/wt) [%] | cell viability (MARIMO; SRSF2 genotype: SRSF2 wt/wt) [%] | cell viability (MOLM14; SRSF2 genotype: SRSF2 P95H/wt) [%] | cell viability (MOLM14; SRSF2 genotype: SRSF2 wt/wt) [%] | cell viability (OCI-AML2; SRSF2 genotype: P95H/wt) [%] | cell viability (OCI-AML2; SRSF2 genotype: wt/wt) [%]
21 | CCCN(CCc1cccs1)[C@H]1CCc2c(O)cccc2C1 [Rotigotine] | 99.3% and 105% | 104 | 89.7 | 105 | 93.8 | 101 | 107 | 92.3
22 | CCn1cc(C(=O)O)c(=O)c2cc(F)c(N3CCNCC3)cc21 [Norfloxacin (Norxacin)] | 91.3% and 98.8% | 90.9 | 88.7 | 95.5 | 90.5 | 91.8 | 97.4 | 91.5
23 | CS(=O)(=O)N1CCc2c(-c3cnc(N)nc3)nc(N3CCOCC3)nc21 | 56.4% and 67% | 66.8 | 53.6 | 42.5 | 34.2 | 35.9 | 17.8 | 25.3
24 | CC1(C)[C@@H](OC(=O)CCC(=O)O)CC[C@]2(C)[C@H]3C(=O)C=C4[C@@H]5C[C@@](C)(C(=O)O)CC[C@]5(C)CC[C@@]4(C)[C@]3(C)CC[C@@H]12 [Carbenoxolone disodiuM] | 95.9% and 92.2% | 88 | 96.2 | 99 | 91.8 | 96.7 | 89.3 | 103
25 | CC(C)NCC(O)COc1cccc2ccccc12 (stereo not given) [Propranolol HCl] | 94% and 88.3% | 97.6 | 86.2 | 92.9 | 94.2 | 98.2 | 84.7 | 97
26 | COc1ccc2c(c1)c(C1=C(c3c[nH]c4ccccc34)C(=O)NC1=O)cn2CCCN(C)C | 84.2% and 80.9% | 74.5 | 69.8 | 85.8 | 30.9 | 25.9 | 31.8 | 49.9
27 | Cc1cnc(Nc2ccc(N3CCN(C)CC3)cc2)nc1Nc1cccc(S(=O)(=O)NC(C)(C)C)c1 | 0.99% and 2.2% | 2.6 | 17.1 | 16.1 | 0.12 | 0.18 | 0.19 | 2.96
28 | OCc1ccc(O[C@@H]2O[C@H](CO)[C@@H](O)[C@H](O)[C@H]2O)cc1 [Gastrodin (Gastrodine)] | 102% and 101% | 99.8 | 107 | 101 | 105 | 104 | 104 | 98.3
29 | CO[C@@H]1[C@@H](OC(N)=O)[C@@H](O)[C@H](Oc2ccc3c(O)c(NC(=O)c4ccc(O)c(CC=C(C)C)c4)c(=O)oc3c2C)OC1(C)C [Novobiocin sodium (Albamycin)] | 103% and 87.6% | 82.6 | 91.6 | 92.9 | 93.6 | 89.7 | 91.4 | 94.4
30 | O=C(O)C[C@H](O)C[C@H](O)/C=C/c1c(C2CC2)nc2ccccc2c1-c1ccc(F)cc1 [Pitavastatin calcium (Livalo)] | 37.4% and 50.7% | 34.6 | 25.3 | 34.4 | 32.9 | 48.4 | 1.41 | 4.89
31 | COc1ccc(C2CNC(=O)C2)cc1OC1CCCC1 (stereo not given) [Rolipram] | 92.9% and 98% | 98.6 | 104 | 102 | 101 | 103 | 108 | 110
32 | CC(C)[C@H](NC(=O)[C@H](CC(=O)O)NC(=O)[C@H](CCCCN)NC(=O)[C@@H](N)CCCN=C(N)N)C(=O)N[C@@H](Cc1ccc(O)cc1)C(=O)O [Thymopentin] | 92.2% and 89.2% | 87 | 86.4 | 94.6 | 95.8 | 91.6 | 77.9 | 89.5
33 | COc1cc2oc(-c3ccccc3)cc(=O)c2c(OC)c1OC [5,6,7-Trimethoxyflavone] | 109% and 110% | 107 | 99.9 | 96.3 | 111 | 110 | 85.1 | 87.3
34 | Nc1c(Br)cc(Br)cc1CN[C@H]1CC[C@H](O)CC1 [Ambroxol HCl] | 103% and 109% | 105 | 106 | 102 | 101 | 107 | 104 | 101
35 | CC(C)c1c(C(=O)Nc2ccccc2)c(-c2ccccc2)c(-c2ccc(F)cc2)n1CC[C@@H](O)C[C@@H](O)CC(=O)O [Atorvastatin calcium (Lipitor)] | 67.2% and 88.5% | 56.9 | 52 | 50.4 | 67.7 | 91.5 | 41.1 | 45.6
36 | COc1cc2nc(N3CCCN(C)CC3)nc(NC3CCN(Cc4ccccc4)CC3)c2cc1OC | 6.31% and 1.97% | 3.98 | 0.75 | 0.69 | 0.24 | 0.26 | 0.23 | 0.28
37 | CC1(C)CC[C@]2(C(=O)O)[C@H](O)C[C@]3(C)C(=CC[C@@H]4[C@@]5(C)CC[C@H](O)C(C)(C)[C@@H]5CC[C@]43C)[C@H]2C1 [Echinocystic acid] | 93.8% and 87.5% | 89 | 87.1 | 99.2 | 85.1 | 90.4 | 82.8 | 94.6
38 | CCn1cc(C(=O)O)c(=O)c2cc(F)c(N3CCN(C)CC3)cc21 [Pefloxacin mesylate] | 97.5% and 101% | 96.6 | 105 | 100 | 100 | 103 | 109 | 115
39 | CN(C)CCc1c[nH]c2ccc(Cn3cncn3)cc12 [Rizatriptan Benzoate (Maxalt)] | 86.7% and 84.6% | 84.2 | 76.2 | 82.7 | 86.7 | 85.6 | 92.7 | 83.5
40 | CCCC(=O)NCCc1csc(-c2ccc(Cl)cc2)n1 [Azoramide] | 86.4% and 89.4% | 98.4 | 79.9 | 83.8 | 102 | 99.5 | 71.1 | 75.5
